# The list is a sample of the results.
# aSyn 5UTR act: Activators working through SNCA 5'UTR binding (MLPCN); alpha-synuclein 5'UTR reporter, activators screen; activity score, % (tested at 7.5 µM), hits read low; 300,000 tested, 7.1% active; AID 1814; in the data active means activity score below about -60%
# A number is an active result; i = inactive.
SMILES,aSyn 5UTR act
Cc1ccn2c(NC3CCCC3)c(-c3cccs3)nc2c1,-116
COc1cccc(-c2cn3nc4c(nc3n2)CCCC4)c1,i
COc1ccccc1CNC(=O)CN1C(=O)c2cccc(N)c2C1=O,-65
COc1ccccc1N1CCN(/N=C\c2ccc(C)o2)CC1,-98
Cc1cc(C)c(C#N)c(SCc2cn3c(C)cccc3n2)n1,-104.4
COc1cc(C=O)ccc1Oc1nnnn1-c1ccc(C(N)=O)cc1,-67.5
CN(C(=O)/C=C/c1ccc2c(c1)OCO2)c1ccccc1,-89
CCOC(=O)c1ccc(Nc2nc(N)c3cc(OC)c(OC)cc3n2)cc1,-104
CCOc1ccc(C(=O)COC(=O)Cc2n[nH]c(=O)c3ccccc23)cc1,-87.2
COc1cccc2cc(C(=O)NCc3ccco3)c(=Nc3ccc(C(=O)O)cc3)oc12,-90
O=C(NC12CC3CC(CC(C3)C1)C2)c1ccc(-c2cccc(Cl)c2)o1,-133
O=c1[nH]nc(SCc2nc3ccccc3s2)n1C1CC1,-144
COc1ccc(C(=O)COc2ccccc2N2C(=O)C3C4C=CC(C4)C3C2=O)cc1 (stereo unspecified),-82
Cc1ccc(/C=N/NC(=O)c2ccccn2)o1,-74
CCN(CC)CCOc1c(Br)ccc2c1sc1nc3n(c(=O)c12)CCC3,-111
Nc1nn(-c2ccccc2)nc1C(=O)OCc1ccccc1,-63
O=C(Oc1ccc(-c2cnc3ccccc3n2)cc1)c1ccco1,-81
COc1cc2nc(N(C)C)nc(N)c2cc1OC,-78
Cc1cc(C)n(-c2nc3ccccc3c(=O)n2OCC(=O)OCc2ccccc2)n1,i
CCc1ccc(CNc2ccc3c(c2)ncn3C)cc1,-156.1
COc1ccc(CC(=O)NCc2ccc(-n3cccc3)cc2)cc1OC,i
Cc1ccc(N=Cc2c(O)ccc3ccccc23)cc1F,-111
Cc1c(C(=O)N2CCCCC2)oc2ccc(Br)cc12,-137.7
CCOc1ccc(NC(=O)c2cc(OC)nc3ccccc23)cc1,i
O=C(/C=C/Nc1ccc(F)c(F)c1)c1ccc(Br)cc1,-192
SMILES,aSyn 5UTR act
CC(C)CCNc1nnnc2c1sc1nc(N3CCOCC3)c3c(c12)CC(C)(C)SC3,i
Nc1ccc2oc3ccc(N)cc3c(=O)c2c1,-103
O=C(Nc1cccc(-c2csc(Nc3ccc(Cl)cc3)n2)c1)c1cc([N+](=O)[O-])cc(C(F)(F)F)c1,-72
CC(=O)Nc1ccc(C#Cc2ccc(NC(C)=O)cc2)cc1,i
O=C(CSc1ccc(-c2ccccn2)nn1)c1ccccc1,-97.1
c1ccc(CCNc2ccnc3cc4ccccc4cc23)cc1,i
O=C(N/N=C/c1ccc2c(c1)OCO2)c1ccc(Br)o1,-250.0
CC(=O)c1ccc(NC(=O)c2ccn(C(=O)OCC(C)C)n2)cc1,-86
Cc1ccc2oc(C(=O)N3CCCCCC3)c(C)c2c1,-77.8
Cc1ccc(O)c(NC(=O)c2cc([N+](=O)[O-])ccc2Cl)c1,-62
COc1ccc(Nc2oc(-c3cccs3)nc2C#N)cc1,-171
COc1ccc(NC(=O)c2ccc3snnc3c2)cc1,-107
CCOc1ccc2nc(NC(=O)C3CCN(C(=O)c4ccco4)CC3)sc2c1,-99
Cc1nn(-c2ccccc2)c(C)c1CCC(=O)O,-107
Cc1ccc(-c2nc(-c3cccnc3)no2)c(C)c1,-92
CCc1c(C(=O)Nc2ccccc2C(N)=O)csc1C,-62
CCc1nc(SCc2ccc(Cl)cc2)n[nH]1,-49.4
O=C(CSc1n[nH]c(-c2ccccc2)n1)c1ccccc1,-84.4
N=C1S/C(=C\c2cn[nH]c2-c2ccc(F)cc2)C(=O)N1c1ccccc1F,-108
CCn1c(SC(C)C)nnc1-c1cc(-c2ccccc2)sc1N,-171.4
COc1ccccc1/C=C/C=N/NC(=O)c1cccs1,-180.5
CC(C)CC(=O)Nc1cc2nn(-c3ccccc3)nc2cc1Cl,-135
COc1cc(NC(=O)C(C)C)ccc1NC(=O)c1ccco1,-92
Cc1ccc(NC(=O)c2ccccc2NC(=O)c2cccs2)cc1,-80
Cc1csc2ncc(C(=O)Nc3cccc(C(F)(F)F)c3)c(=O)n12,-127.9
SMILES,aSyn 5UTR act
Cc1cc(=O)[nH]c(N/N=C/c2ccccn2)n1,i
O=C1CCN(Cc2ccccc2)CCN1CCOc1ccccc1,-99
CN(C)C(=S)Nc1ccc(N2CCOCC2)cc1,-67.8
COC(=O)c1c(NC(=O)c2cccs2)sc2c1CCC(C)C2 (stereo unspecified),-113
CCCCCCC(=O)c1c(C)[nH]c(C(=O)OCC)c1C,-113.5
COc1ccccc1C(=O)Nc1ccc(-c2nnn(CC(=O)N3CCN(C(=O)c4ccco4)CC3)n2)cc1,-79
CCOc1ccc(-c2cc(C(=O)NCCCn3ccnc3)c3cc(Br)ccc3n2)cc1,i
CS(=O)(=O)c1ccc2nc(NC(=O)Nc3cccc(Cl)c3)sc2c1,-85
O=C(CSc1nnc(NC(=O)c2ccccc2Cl)s1)Nc1ccc2c(c1)oc1ccccc12,-144
Nc1ccc(N=Nc2ccccc2O)c(N)c1,-136
COc1ccc(-c2cnnc(N/N=C/c3ccc(O)c(O)c3)n2)cc1,-90
O=C(CC(Nc1ccc(Cl)cc1)C(=O)O)c1ccccc1 (stereo unspecified),-68.6
Cc1c(CCC(=O)N2CCC(C(=O)O)CC2)c(=O)oc2cc3oc4c(c3cc12)CCCC4,i
CCOC(=O)c1ccc(NC(=O)c2cnccn2)cc1,-67
COc1ccc(-c2nnc(SCC(=O)c3ccc[nH]3)n2-c2ccccc2)cc1,-70
Cn1c(=N)n(CC(=O)c2ccc(Br)s2)c2ccccc21,-118.0
O=c1oc2ccccc2cc1-c1csc(NN=C2CCCCC2)n1,-122
CCOc1cccc(-c2nc3cc(C)ccc3o2)c1,-153
CCOC(=O)C(C)/C(C)=N/NC(=O)c1cc2ccccc2cc1O (stereo unspecified),i
CC(=O)Nc1ccc(S(=O)(=O)N(Cc2cccnc2)Cc2cc3ccc(C)cc3[nH]c2=O)cc1,i
COCC(=O)Nc1ccccc1C(=O)Nc1ccc(OC)cc1,-90.1
Cc1c(-c2nc(-c3cccnc3)no2)cccc1[N+](=O)[O-],-81
C/C(CC(=O)Nc1ccc(Cl)c(C(F)(F)F)c1)=N\NC(=O)c1ccccc1O,-82
CC(NC(=O)c1cc(COc2c(F)cccc2F)on1)c1cnn(-c2ccccc2)c1 (stereo unspecified),-90.8
COc1ccc(OCc2cc(C(=O)N3CCC(c4ccccc4)CC3)no2)c(Cl)c1,-63.3
SMILES,aSyn 5UTR act
Nc1nc(N)c2cc(Sc3ccc4ccccc4c3)ccc2n1,i
Cc1ccc(C2=N/C(=C/N3CCOCC3)C(=O)O2)cc1,-100
O=C(Nc1cccc(F)c1)c1ccc(-c2ccccc2Cl)o1,-172.6
COc1ccc(NC(=O)C2C3CC/C=C\CCC32)cc1 (stereo unspecified),-141
CCOCC(=O)Nc1nc2ccc(C)cc2s1,-85
Cn1c(=O)c(-c2cc(Br)ccc2N)nc2ccccc21,-64.1
CCCCNC(=O)C1CC(c2cccc(F)c2)=NO1 (stereo unspecified),-94
O=C(NCc1ccccn1)c1cc(-c2ccccc2)on1,-78.6
COc1ccc(N=C(C)C2=C(O)CSC2=O)cc1,-72
Cc1cccc(C)c1OCc1cc(C(=O)N2CCC(c3ccncc3)CC2)no1,-93
Cc1ccc2sc(N(CCCN(C)C)C(=O)c3ccc(S(=O)(=O)N(C)Cc4ccccc4)cc3)nc2c1C,-72.8
c1ccc(CCNc2ncnc3ccccc23)cc1,-117
Fc1cccc(/C=N/Nc2ccccn2)c1,-277
O=C(Nc1ccc(O)c2c(=O)cc(-c3cccc(Cl)c3)oc12)c1cccc(Cl)c1,i
